Results filed as inconclusive are left out. Entries that show only a call come without a potency. Activity calls are given as the source filed them. Calls follow the shape of the dose curve; as a rule, active = well fitted activation curve with a large enough effect; inconclusive = small, poorly fitted or top-dose-only effect; inactive = no such curve, though single readings can be large or run the other way.
experiment: qHTS assay for re-activators of p53 using a Luc reporter: Hit Validation with no p53 Expressed; details: p53-null cells, luciferase reporter counter-screen; series mostly up to 46.1 µM
Outline: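 Counter-screen of primary hits in a cell line not transfected with p53, in Opti-MEM with 10% FBS; compounds at several concentrations (10 mM stock, 1:5; top 46.1 µM in well), 24 h at 37 deg C, 5% CO2. Luminescence read after 10 min with Amplite reagent.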
Potency is read from the fitted curve at half-maximal effect.

SMILES	Potency
Cc1nnc2n(c1=O)N=C(c1ccc(Cl)cc1)CS2	inactive
O=C(NC(=S)NCCc1ccccc1)C1CCCCC1	inactive
Cn1ncc(Cl)c(Oc2ccc(C(C)(C)C)cc2)c1=O	inactive
Cc1ccc(-c2nnc(SCC(=O)Nc3ccccc3F)o2)cc1	inactive
CN1CCN(C(=O)c2cc3ccccc3cc2O)CC1	inactive
CCCSc1ccc2nc(-c3ccccc3)cn2c1	inactive
Cc1ccc(-n2c(C)cc(C(=O)CSc3nnc4ccccn34)c2C)cc1	731 nM (active)
Cc1ccc(NC(=O)NC(=O)CN2CCC(C(N)=O)CC2)c(C)c1	inactive
Cc1ccc(C2C(C#N)=C(N)Oc3cc4c(cc32)OCO4)cc1 (centres undefined)	inactive
O=C(CC(=O)c1ccccc1O)c1cccc(F)c1	inactive
O=C(CNC(=O)c1cccc(F)c1)N/N=C/c1cc(Br)ccc1OC(=O)/C=C/c1ccco1	inactive
CCCCC(=O)N1CCCC(C)C1 (centres undefined)	inactive
Cc1nc(NC(=O)C2CC3CCCC(C2)C3=O)sc1C (centres undefined)	inactive
Cc1cccc(Nc2nc(N3CCOCC3)nc(N3CCOCC3)n2)c1	inactive
CC1CCC(NC(=O)C2CCN(C(=O)Nc3ccccc3)CC2)CC1 (centres undefined)	inactive
Cc1ccccc1S(=O)(=O)Nc1nc2ccccc2nc1N1CCc2ccccc2C1	inactive
Cc1ccc2nc(-c3ccc(NC(=O)CN4C(=O)c5ccccc5C4=O)cc3)sc2c1	inactive
COc1ccccc1C(=O)CSc1nccn1C	inactive
C=CCn1c(SCC(=O)Nc2ccc(-c3nc4ccc(C)cc4s3)cc2)nnc1-c1ccccc1	inactive
N#Cc1cc2c(nc1SCC(=O)Nc1nccs1)CCCCC2	inactive

SMILES	Potency
Oc1ccccc1-c1cc(-c2ccc3c(c2)OCCO3)n[nH]1	inactive
CCc1ccc2[nH]c(=O)c(CN(CCN(CC)CC)C(=O)NC3CCCCC3)cc2c1	inactive
CC(C)(C)OC(=O)N1CCC(C(=O)Nc2ccc3c(c2)CCC3)CC1	inactive
S=C(Nc1cccc(Br)c1)c1ccccc1	inactive
COc1ccc(N(C(=O)Nc2ccc(Cl)cc2)C2=NCCC2)cc1	inactive
CCC(C)C(=O)N1CCc2cc(-c3csc(N)n3)ccc21 (centres undefined)	inactive
O=C(COc1ccccc1[N+](=O)[O-])N/N=C/c1cccc(OC(=O)c2ccc3c(c2)OCO3)c1	inactive
O=C(CCc1nc(-c2ccccc2)no1)N1CCCC1	inactive
Cc1ccc(NC(=O)c2ccc(OC(=O)C(C)Oc3ccc(Cl)cc3C)cc2)cc1 (centres undefined)	inactive
O=C(COC(=O)c1cccnc1Cl)Nc1ccc(N2CCCCC2)cc1	inactive
COC(=O)C1=C(C(=O)c2ccccc2)C(c2ccc(OC)c(OC)c2)Nc2nnnn21 (centres undefined)	inactive
O=C(NNC(=O)C1CCCO1)c1ccccc1Cl (centres undefined)	inactive
Clc1ccc(OCc2nc(-c3ccncc3)no2)c(Cl)c1	inactive
C=CCSC1=N/C(=C\c2cc(OCC)c(OC(C)=O)c([N+](=O)[O-])c2)C(=O)S1	inactive
COc1cc(C2NC(=S)NC(O)(C(F)(F)F)C2C(=O)c2cccs2)cc(OC)c1O (centres undefined)	inactive
Cn1c(=N)n(CC(=O)c2ccc(Cl)c(Cl)c2)c2ccccc21	inactive
O=C(/C=C/c1cnc2ccccc2n1)NC12CC3CC(CC(C3)C1)C2	inactive
COc1ccccc1N=Nc1[nH]c2ccc(C)cc2c1O	inactive
CC(C)c1ccc2oc(-c3ccc(N)cc3)nc2c1	inactive

— PubChem BioAssay AID624331 (National Center for Advancing Translational Sciences (NCATS), 2012)
